# Laboratory results taken from PubChem BioAssay AID738 (SRMLSC, 2007).
# Out of some 98,000 compounds screened, about 4,900 (5%) were called active. This excerpt belongs to a sample that is enriched for actives. A number with no mark means an inactive call. Cut-off read from the data, not from the text of the source: active = inhibition above about 30%; inactive = the rest.
# Experiment: growth inhibition of yeast control strain, primary screen, counter-screen for post-Golgi transport modulator project (AID 738)
# Details: efflux-deficient yeast background strain, growth absorbance A615, 16 h; at 10 µM; stronger effect = higher value
row,Compound,inhibition
1,CC(C)(C)c1cc2cccnc2n1Cc1cccc(F)c1,-2.87%
2,O=C1/C(=C/c2cccs2)CCc2ccccc21,12.8%
3,CCN(CC)c1nc(-c2ccccc2)cc(C(F)(F)F)c1C#N,13.7%
4,CSc1ccc(-c2c(C#N)c(N)nc3c2c(C)nn3-c2ccccc2)cc1,2.79%
5,CCC(=O)N(Cc1ccccc1)c1ccccn1,1.04%
6,O=C(Nc1ncccn1)c1cccs1,5.69%
7,O=S(=O)(c1cccc2nonc12)N1CCN(c2cccc(Cl)c2)CC1,-0.91%
8,O=C(Nc1ccccc1N1CCN(c2ccccc2)CC1)c1cccc(F)c1,15.4%
9,N/C(=N\OC(=O)Nc1ccc(Cl)c(Cl)c1)c1ncc(C(F)(F)F)cc1Cl,13.3%
10,CCN(CC)C(=O)CCC(=O)Nc1ccc(C(=O)OC)cc1,1.42%
11,Cc1ccc(NC(=O)COc2ccc(-n3ccnc3)cc2)cc1Cl,34.5% (active)
12,O=C(CNC(=O)c1cc2c(s1)CCC2)Nc1ccccc1Br,-4.14%
13,CSc1nc(N)c(C#N)c(-c2ccccc2Cl)c1C#N,68.3% (active)
14,COc1cc(Cl)c(C)cc1NC(=O)CSc1nnc(-c2ccco2)n1CC(C)C,34% (active)
15,COC(=O)c1ccc(Sc2ccc(F)cc2)c(N)c1,7.42%
16,Cc1ccccc1N/N=C/c1ccc(N2CCOCC2)cc1,20%
17,C=CCNC(=O)c1cc2nc(C3CC3)cc(C(F)F)n2n1,11%
18,O=c1cc(CN2CCN(c3cccc(Cl)c3)CC2)c2cc3c(cc2o1)CCCC3,1.31%
19,C=CCNC(=O)c1sc(SC)cc1-c1ccc(Cl)cc1,11.2%
20,O=C1c2cccc3cccc(c23)N1CN1CCN(c2ccccn2)CC1,32.2% (active)
21,Cc1ccc(C(=O)NNC(=O)OC(C)(C)C)c(Cl)c1,-3.45%
22,N#Cc1ccc(Oc2cc(C(F)(F)F)nc(-c3ccccn3)n2)cc1,1.51%
23,Cc1ccc2nc(/C(C#N)=C\c3ccc(OC(=O)c4cccs4)cc3)[nH]c2c1,-11.1%

row,Compound,inhibition
1,Cc1ccc(-c2nn(C(C)(C)C)c3ncnc(N)c23)cc1,52.1% (active)
2,O=C(NCc1cccnc1)c1cccnc1Sc1ccc(Cl)cc1,-2.08%
3,CCOC(=O)c1c(-c2ccc(C)cc2C)csc1NC(=O)CSc1nnnn1C,66.1% (active)
4,CCC(=O)c1ccc(OCC(O)CN2C(=O)NC(C)(C)C2=O)cc1 (configuration not stated),7.58%
5,Nc1ccc(-c2sc(N)nc2-c2ccccc2)cc1,2.78%
6,CCNC(=S)NNC(=O)Cc1ccccc1,8.07%
7,CC(C)c1ccc(NS(=O)(=O)c2cn(C)c(=O)n(C)c2=O)cc1,94.4% (active)
8,CCOc1cccc(C(=O)Nc2cnn(Cc3ccccc3)c2)c1,-4.4%
9,COC(=O)c1ccccc1NC(=O)CN(Cc1ccc(Cl)cc1)S(C)(=O)=O,20.7%
10,COc1ccc(-c2cc(C(=O)n3cnc4ccccc43)c3ccccc3n2)cc1,15.1%
11,O=S(=O)(N1CCOCC1)N1CCN(c2ccccc2F)CC1,-1.25%
12,CCOC(=O)c1[nH]c2ccccc2c1N=C(C)N(CC)CC,-8.42%
13,COc1ccc(C2C=C(c3ccc(Br)cc3)Nc3nc(NS(C)(=O)=O)nn32)cc1 (configuration not stated),-3.73%
14,CN1C(=O)C(CC(N)=O)N(NC(=O)c2ccc(Cl)cc2)C1=S (configuration not stated),-2.73%
15,O=C(Cc1ccc(-n2c(=O)[nH]c3ccccc3c2=O)cc1)N1CCN(c2cccc(Cl)c2)CC1,37.3% (active)
16,O=C(CN1C(=O)CC(c2ccccc2)=Nc2ccccc21)NC1CCCCC1,7.73%
17,CON(C)S(=O)(=O)c1ccc2c(c1)NC(=O)C1CCCN21 (configuration not stated),-2.22%
18,COc1cc(C(O)c2nc3ccccc3n2C)cc(OC)c1OC (configuration not stated),41.1% (active)
19,C=CCn1c(SCCOc2ccc(OC)cc2)nnc1C(NC(=O)c1ccc(OC)cc1)C(C)C (configuration not stated),10.1%
20,CCOc1ccc(OCC)c(-c2c(=O)n(OCc3ccc(Cl)cc3)c3ccccc3[n+]2[O-])c1,11.6%
21,Cc1n[nH]c(=S)n1/N=C/c1ccc(Br)o1,49.4% (active)
22,O=c1cc(-c2ccccc2)nc(N2CCCCC2)[nH]1,45% (active)
23,CCOc1cc(/C=N/O)cc(Br)c1OC,9.73%

row,Compound,inhibition
1,O=C(CNS(=O)(=O)c1ccc(Br)s1)N1CCN(C(=O)c2ccco2)CC1,-3.81%
2,COc1ccc(/C=C2/S/C(=N/N=C3\CC4CCC3(C)C4(C)C)NC2=O)cc1 (configuration not stated),-0.57%
3,Cc1cc(-c2ccccc2)n2nc(C)c(-c3ccccc3)c2n1,0.91%
4,CCCn1nc2cc(C(=O)NCc3ccccc3)ccc2c1OCC,-6.87%
5,O=C(CSc1nc(-c2ccco2)cc(C(F)(F)F)n1)N1CCc2ccccc2C1,30.3% (active)
6,Cc1cc(C)n(C(=O)c2ccc(C)c(S(=O)(=O)N3CCOCC3)c2)n1,11.4%
7,CCn1c(=O)cc(OCC(=O)NCCCN2CCN(c3cccc(Cl)c3)CC2)c2ccccc21,2.45%
8,O=C(CCCN1C(=O)c2cccc3cccc(c23)C1=O)N1CCN(Cc2ccc3c(c2)OCO3)CC1,13.6%
9,CC(C)Cn1c(N)c(C(=O)NCc2cccs2)c2nc3ccccc3nc21,35.7% (active)
10,COc1ccc(CNC(=O)C2CCC(CNc3c(N4CCOCC4)c(=O)c3=O)CC2)cc1 (configuration not stated),3.7%
11,O=C(CSCc1ccccc1Cl)NNC(=O)c1ccccc1,3.42%
12,CCOc1ccc(N(CC(=O)NC2CCCCCC2)S(=O)(=O)c2c(C)[nH]c(=O)[nH]c2=O)cc1,5.91%
13,Cc1cc(C)c([N+](=O)[O-])cc1-c1ccc(/C=N/NC(=O)c2nonc2N)o1,8.91%
14,CCN1CCN(c2ccc([N+](=O)[O-])cc2C(=O)c2ccc(Cl)cc2)CC1,26.2%
15,CCOC1CS(=O)(=O)CC1OCC (configuration not stated),8.62%
16,COc1ccccc1Nc1ncnc2c1oc1ccccc12,31.2% (active)
17,O=C(Nc1ccccc1)OCc1cc(-c2ccc(Cl)cc2)on1,10.1%
18,COc1cccc(-c2cc(C(=O)N/N=C/c3ccc(OC)c(COC(C)=O)c3)c3ccccc3n2)c1,-0.83%
19,Cc1cccc(N2CCN(C(=O)CN(C)S(=O)(=O)c3ccc4c(c3)CCC(=O)N4)CC2)c1C,6.36%
20,O=C(c1ccco1)N1CCN(C(=O)C2c3ccccc3Oc3ccccc32)CC1,0.85%
21,CCC(c1nnnn1C1CCCC1)N(Cc1cccs1)Cc1cc2cccc(C)c2[nH]c1=O (configuration not stated),38.6% (active)
22,Cn1c(=O)n(C)c2cc(/C=N/NC(=O)c3cccc(Br)c3)ccc21,-10.6%
23,CC(C)NC(=O)c1ccc(Sc2ccccc2)c([N+](=O)[O-])c1,-2.82%

row,Compound,inhibition
1,Cc1noc(C)c1COC(=O)c1cc2ccccc2cc1O,19.3%
2,COc1cccc(N2CCN(C(=O)Nc3ccc4c(c3)NC(=O)CO4)CC2)c1,4.59%
3,Cc1cc(C)cc(OCC(=O)Nc2nc3ccc([N+](=O)[O-])cc3s2)c1,11.7%
4,COc1ccc(C(C#N)Nc2ccc(C)cc2)cc1 (configuration not stated),1.82%
5,CCOC(=O)c1sc(NC(=O)CSc2ncccn2)c(C#N)c1C,21.6%
6,COc1ccc(C(=O)Nc2cc(C)ccc2NC(=O)COc2ccccc2)cc1,-12.5%
7,COc1ccc2c(c1)CCc1c(C(=O)Nc3c(C)n(C)n(-c4ccccc4)c3=O)noc1-2,21%
8,Cc1cc2cc(CN(Cc3cccs3)Cc3nnnn3CC3CCCO3)c(=O)[nH]c2cc1C (configuration not stated),37.9% (active)
9,Cn1nnnc1SCC(=O)Nc1ccccc1C(=O)NC1CC1,2.02%
10,Cc1nc(Cl)c2oc3ccccc3c2n1,-0.78%
11,O=C(CCN1C(=O)c2ccncc2C1=O)Nc1ccc2c(c1)OCCO2,30.7% (active)
12,COc1ccccc1N1CCN(Cc2nnnn2CCc2ccccc2)CC1,7.81%
13,Cc1c(Br)c([N+](=O)[O-])nn1C(C)C(=O)Nc1nccs1 (configuration not stated),23.8%
14,N#C/C(=C(/O)COc1cccc2ccccc12)c1nc2ccccc2[nH]1,-2.22%
15,Cc1cccc(-n2ncc(C#N)c2-n2cccc2)c1,20.2%
16,CCOC(=O)Nc1ccc(NC(=O)OCC)cc1,3.65%
17,CC(=O)NS(=O)(=O)c1ccc(NC(=O)/C=C/c2ccccc2Cl)cc1,4.99%
18,Cc1cc2ccccc2n1CCNC(=O)COc1ccc2ccccc2c1,44.7% (active)
19,O=C(CSc1nnc(Cc2ccccc2)n1-c1ccccc1)N1CCOCC1,-1.82%
20,O=C(NCCCn1ccnc1)Nc1ccc(Cl)cc1Cl,0.62%
21,COc1ccc(C(F)(F)F)cc1N/C=C\c1nnnn1-c1ccc(C)cc1,0.15%
22,C#CCNc1nc(C(C)C)nc2c1nnn2Cc1ccccc1F,22.2%
23,Cc1ccc(NC(=O)N2CCC(C(=O)NCc3ccc(F)cc3)CC2)cc1,1.66%
